Results reported in PubChem BioAssay (NCATS).
Records with an inconclusive call do not appear. The source made the active and inactive calls. The call rests on the fitted dose curve; in most records, active means well fitted curve in the direction sought with a large enough effect; inconclusive means small, poorly fitted or top-dose-only effect, or another doubt; inactive means no such curve, though single readings can be large; an effect the other way counts as inactive or inconclusive.

Tests used:
[1] = molecular target: Glutathione peroxidase 1 (Homo sapiens) (UniProt P07203); test: Primary qHTS Assay for Inhibitors of Recombinant Selenoprotein Glutathione Peroxidase 1 (GPX1) (AID 1845191); further: nearly all actives have a fitted effect of over 65% in size
In short: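 Recombinant GPX1 (10 nM final) was preincubated with compound for 30 min at room temperature, then reacted with 1 mM GSH, 0.5 mM CHP, 0.5 mM NADPH and 100 nM glutathione reductase; NADPH fluorescence (340/450 nm) was read at 0 and 15 min.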

[2] = molecular target: Phospholipid hydroperoxide glutathione peroxidase GPX4 (Homo sapiens) (UniProt P36969); test: Primary qHTS Assay for Inhibitors of Recombinant Selenoprotein Glutathione Peroxidase 4 (GPX4) (AID 1845192); further: nearly all actives have a fitted effect of over 65% in size
In short: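 GR-coupled readout: 100 nM GR, 1 mM GSH, 0.5 mM NADPH; NADPH fluorescence (ex 340/em 450 nm) read at t=0 and after 15 min RT. GPX4 200 nM, preincubated 30 min with compound; substrate 0.5 mM CHP.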

[3] = Quantitative High-Throughput drug screen in 47 multiple myeloma cell lines against the NCATS MIPE library collection: Delta47_JCRB cell viability assay (AID 1918925; further: nearly all actives have a fitted effect of over 45% in size; further: potency means the concentration at half of the fitted maximal effect)
In short: (§1)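 Primary qHTS used for cherry-picking: cells at 500/well, library compounds for 48 h (37C, 5% CO2), luminescent ATP assay.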

[4] = Quantitative High-Throughput drug screen in 47 multiple myeloma cell lines against the NCATS MIPE library collection: FR4_PLB cell viability assay (AID 1918924; further: nearly all actives have a fitted effect of over 35% in size; further: potency means the concentration at half of the fitted maximal effect)
In short: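 CellTiter-Glo luminescence (ATP) after 48 h compound exposure, 37C/5% CO2; 500 cells/well; MIPE 4.0 approved/investigational drugs pinned in; DMSO = 100%, media only = 0% viability.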

[5] = Quantitative High-Throughput drug screen in 47 multiple myeloma cell lines against the NCATS MIPE library collection: AMO1_DSMZ cell viability assay (AID 1918927; further: nearly all actives have a fitted effect of over 30% in size; further: potency means the concentration at half of the fitted maximal effect)
In short: as §1

[6] = molecular target: Luciferin 4-monooxygenase (Photinus pyralis) (UniProt P08659); test: Primary firefly luciferase (FLuc) qHTS assay for identification of artifact compounds. (AID 1845220); further: nearly all actives have a fitted effect of over 60% in size
In short: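 qHTS, 15 min compound preincubation with substrate (10 uM luciferin, 10 uM ATP) at RT, then 10 nM FLuc; 5 min; luminescence; % inhibition vs no-enzyme/DMSO controls, 4-parameter Hill fit.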

[7] = Primary fluorescence-based thiol-reactive (MSTI) qHTS assay for identification of artifact compounds. (AID 1845221);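 further: series mostly up to about 54 µM; thiol-reactive compounds lower the probe fluorescence signal; nearly all actives have a fitted effect of over 65% in size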
In short: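 Compounds were incubated 1 h at room temperature in the dark with the MSTI probe (4 uM) in PBS pH 7.4, 2% DMSO. Signals were normalized between Acetyl-MSTI and MSTI.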

[8] = test system: Nanoluciferase (engineered Oplophorus gracilirostris luciferase); test: Primary Nanoluciferase (NLuc) qHTS assay for identification of artifact compounds. (AID 1845222); further: series mostly up to about 54 µM
In short: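 Luminescence read-out of secreted NLuc in S16 cell conditioned medium (1:55); compounds tested with 15 min RT preincubation, then Nano-Glo substrate 1:100, 5 min. % inhibition vs no-enzyme and DMSO controls, 4-parameter Hill fit.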

[9] = Primary redox qHTS assay for identification of artifact compounds. (AID 1845223)
In short: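 Amplex Red (25 uM) and HRP (250 mU/mL) in HBSS, with compounds for 15 min, then 250 uM DTT for 30 min, room temperature, dark. Fluorescence 525/598 nm read; normalized to DMSO and 10 uM DA3003; Hill fit.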

[10] = Quantitative High-Throughput drug screen in 47 multiple myeloma cell lines against the NCATS MIPE library collection: EJM_DSMZ cell viability assay (AID 1918926; further: nearly all actives have a fitted effect of over 30% in size; further: potency means the concentration at half of the fitted maximal effect)
In short: as §1

[11] = Quantitative High-Throughput drug screen in 47 multiple myeloma cell lines against the NCATS MIPE library collection: ARP1_JJKsccF8 cell viability assay (AID 1918928; further: nearly all actives have a fitted effect of over 40% in size; further: potency means the concentration at half of the fitted maximal effect)
In short: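 Luminescence from CellTiter-Glo, taken after 5 min at room temperature, reports cellular ATP as viability. Cells (500 per well) had been treated 48 h at 37 °C with MIPE 4.0 compounds, scaled between DMSO and medium-only controls.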

Measured: Potency

Chain of Phospholipid hydroperoxide glutathione peroxidase GPX4 (Homo sapiens) (P36969 whole entry, looked up): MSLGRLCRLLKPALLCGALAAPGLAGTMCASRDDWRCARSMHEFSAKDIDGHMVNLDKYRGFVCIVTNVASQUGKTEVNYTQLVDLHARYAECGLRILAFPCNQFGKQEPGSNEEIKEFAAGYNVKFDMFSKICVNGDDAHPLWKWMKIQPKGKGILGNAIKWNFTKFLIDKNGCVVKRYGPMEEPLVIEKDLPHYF
Chain of Glutathione peroxidase 1 (Homo sapiens) (P07203 whole entry, looked up): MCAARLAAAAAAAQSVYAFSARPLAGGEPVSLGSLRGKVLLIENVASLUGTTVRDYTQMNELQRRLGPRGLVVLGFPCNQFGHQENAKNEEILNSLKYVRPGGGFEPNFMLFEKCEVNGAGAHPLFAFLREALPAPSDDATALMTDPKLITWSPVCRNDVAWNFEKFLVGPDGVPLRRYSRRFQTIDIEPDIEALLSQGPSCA

Nc1cccc2c1C(=O)N(C1CCC(=O)NC1=O)C2=O (centres undefined)
active: [3] 0.0037 µM
inactive: [1] | [2]

CC(C)NC[C@@H](C(=O)N1CCN(c2ncnc3c2[C@H](C)C[C@H]3O)CC1)c1ccc(Cl)cc1
active: [3] 0.0935 µM
inactive: [1] | [2]

COc1cc2ncnc(Nc3cccc(Br)c3)c2cc1OC
inactive: [1] | [2]
active: [4] 1.32 µM | [5] 3.72 µM

Cc1ccccc1C(=O)Nc1ccc(C(=O)N2CCCC(O)c3cc(Cl)ccc32)c(C)c1 (centres undefined)
active: [10] 20.9 µM
not listed: [2] | [5]
inactive: all other assays above

Cc1cc(C(=O)NOCCO)c(Nc2ccc(I)cc2F)n(C)c1=O
inactive: [1] | [2] | [10]

CC1(C)O[C@@H]2C[C@H]3[C@@H]4CCC5=CC(=O)C=C[C@]5(C)[C@@H]4[C@@H](O)C[C@]3(C)[C@]2(C(=O)CO)O1
inactive: [1] | [2] | [10]
active: [11] 0.0372 µM

CCCCCCCCCCCCCCCC(=O)OC[C@@H](NC(=O)C(Cl)Cl)[C@H](O)c1ccc([N+](=O)[O-])cc1
inactive: [1] | [2] | [10] | [5] | [11]

O=C(O)CCCCCC(=O)NN=C1CCCC1
inactive: [1] | [2] | [10] | [5] | [11]

CC(Oc1ccc(O)cc1)(P(=O)(O)O)P(=O)(O)O
inactive: [1] | [2] | [10] | [11]

c1coc(CNc2ncnc3nc[nH]c23)c1
inactive: [1] | [2] | [3] | [5] | [11]

O=c1ccn([C@@H]2O[C@H](CO)[C@H](O)[C@@H]2F)c(=O)[nH]1
inactive: [1] | [2] | [4] | [11]

CC(=O)O[C@H]1C[C@@H]2CC[C@H]3[C@H]4C[C@H]([N+]5(C)CCCCC5)[C@@H](OC(C)=O)[C@@]4(C)CC[C@@H]3[C@@]2(C)C[C@H]1[N+]1(C)CCCCC1
inactive: [1] | [2] | [4] | [10] | [11]

O=C(CN1C(=O)C2(CCCC2)NC[C@H]1c1cc(F)cc(F)c1)Nc1ccc2c(c1)C[C@@]1(C2)C(=O)Nc2ncccc21
inactive: [1] | [2] | [3] | [10] | [5] | [11]

C=CCNc1c(O)cc2c(O)c1C[C@@H](C)C[C@H](OC)[C@@H](O)[C@@H](C)C=C(C)[C@H](OC(N)=O)[C@@H](OC)C=CC=C(C)C(=O)N2
active: [4] 0.372 µM | [3] 0.469 µM | [10] 1.05 µM | [5] 0.148 µM | [11] 0.148 µM

CC(=O)OCC(=O)[C@@]12N=C(C)O[C@H]1C[C@H]1[C@@H]3CCC4=CC(=O)C=C[C@]4(C)[C@@H]3[C@@H](O)C[C@@]12C
inactive: [4] | [3] | [10] | [11]

CC(=O)NCC(=O)N1[C@H]2CC[C@H]1c1cc(Nc3ncc(C(F)(F)F)c(NC4CCC4)n3)ccc12
active: [4] 9.35 µM | [3] 0.662 µM | [10] 7.43 µM | [5] 0.235 µM | [11] 4.69 µM

CC[C@H]1OC(=O)[C@H](C)[C@@H](O[C@H]2C[C@@](C)(OC)[C@@H](O)[C@H](C)O2)[C@H](C)[C@@H](O[C@@H]2O[C@H](C)C[C@H](N(C)C)[C@@H]2O)[C@](C)(OC)C[C@@H](C)C(=O)[C@H](C)[C@@H](O)[C@]1(C)O
inactive: [4] | [3] | [10] | [11]

CCOC(=O)[C@H](CCc1ccccc1)N[C@@H](C)C(=O)N1[C@@H](C(=O)O)C[C@H]2CCC[C@@H]21
active: [4] 18.7 µM | [3] 8.33 µM | [10] 20.9 µM | [5] 7.43 µM | [11] 20.9 µM

CC(C)N(CC[C@H](c1ccccc1)c1cc(CO)ccc1O)C(C)C
inactive: [4] | [3] | [10] | [5] | [11]

NS(=O)(=O)OC[C@@H]1C[C@@H](n2ccc3c(N[C@H]4CCc5ccccc54)ncnc32)C[C@H]1O
active: [4] 9.35 µM | [3] 0.526 µM | [5] 0.296 µM

O=C(O)[C@H](CC(=O)N1C[C@@H]2CCCC[C@H]2C1)Cc1ccccc1
inactive: [4] | [3] | [10] | [11]

COc1cc(C=CC(=O)CC(=O)C=Cc2ccc(O)c(OC)c2)ccc1O
active: [4] 10.8 µM | [3] 4.29 µM | [10] 21.5 µM | [11] 8.55 µM
